PubChem BioAssay (Tox21)
Values joined by “and” are separate entries in the source; they are usually repeats but may differ in a detail not shown here. Identical values can stand only once. Records with an inconclusive call do not appear. A call without a number means that no potency is given here. A structure can be active in one record and inactive in another. Active and inactive are the calls of the source. Unless noted, calls follow the shape of the dose curve; as a rule, active = well fitted curve in the direction sought with a large enough effect in the repeat runs; inconclusive = weak or mixed curves; inactive = no such curve, though single readings can be large; an effect the other way counts as inactive or inconclusive.

Legend:
[1] = A CellTox Green Cytotoxicity Assay to monitor cytotoxicity in HepG2 cells - 8 hour (AID 1224890); conditions: CellTox Green fluorescence; series mostly up to 76.8 µM; also: nearly all actives have a fitted effect of over 45% in size
Outline: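 Nonlytic assay: viable cells exclude the dye, so fluorescence scales with cell death. HepG2 at 600 cells/well, compounds added after 5 h, signal read across 40 h.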

[2] = qHTS assay to identify small molecule antagonists of the androgen receptor (AR) signaling pathway using the MDA cell line in the presence of 0.5 nM R1881 - cell viability counter screen (AID 1259242); conditions: MDA-kb2 viability, CellTiter-Fluor protease fluorescence, 16 h; series mostly up to 92.4 µM; also: nearly all actives have a fitted effect of over 45% in size
Outline: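 R1881 at 0.5 nM final stimulated MDA-kb2 cells during 16 hr compound treatment at 37C. Cytotoxicity read: CellTiter-Fluor fluorescence after 30 min.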

[3] = qHTS assay to identify small molecule HDAC inhibitors (AID 1259364); conditions: HCT-116 HDAC-Glo I/II luminescence, 2 h; series mostly up to 92.4 µM; also: potency is read from the fitted curve at half-maximal effect;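 also: wild-type HCT-116 cells with endogenous class I/II HDAC activity; nearly all actives have a fitted effect of over 45% in size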
Outline: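 Relative class I and II HDAC activity is taken from the luminogenic signal in HCT-116 cells, with compound exposure 2 hr and reagent development 30 min at room temperature.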

[4] = qHTS assay to identify small molecule HDAC inhibitors - cell viability counter screen (AID 1259365); conditions: HCT-116 viability, CellTiter-Glo ATP luminescence, 2 h; series mostly up to 92.4 µM; also: nearly all actives have a fitted effect of over 50% in size
Outline: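 Cytotoxicity was gauged in wild-type HCT-116 cells after a brief 2hr treatment with DMSO-dissolved compounds at 37C and 5% CO2, using CellTiter-Glo luminescence developed for 30min at room temperature.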

[5] = qHTS assay to identify small molecule antagonists of the sonic hedgehog signaling (Shh) pathway - cell viability counter screen (AID 1259367); conditions: NIH/3T3 Gli1-Luc viability, CellTiter-Fluor, 24 h; series mostly up to 92.4 µM; also: nearly all actives have a fitted effect of over 55% in size
Outline: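 NIH/3T3-derived Gli1-Luc reporter cells, 2,000/well, plated 4 hr before compound addition, then stimulated with conditioned medium for 24 hr at 37C. Viability measured in the same wells by CellTiter-Fluor fluorescence, reagent added at 23 hr for 1 hr.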

[6] = qHTS assay to identify small molecule agonists of the sonic hedgehog signaling (Shh) pathway (AID 1259368; calls by dose curve;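 also: NIH/3T3-derived 3T3Gli1-Luc cells carrying a stable Gli1-driven firefly luciferase reporter; nearly all actives have a fitted effect of over 15% in size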); conditions: NIH/3T3 Gli1-Luc reporter, luciferase, 24 h; series mostly up to 92.4 µM
Outline: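 Mouse fibroblast (NIH/3T3) reporter cells with stably integrated Gli1-Luc were treated 24 hr with compound; firefly luciferase luminescence served as the read-out.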

[7] = qHTS assay to identify small molecule antagonists of the sonic hedgehog signaling (Shh) pathway (AID 1259369; calls by dose curve; also: nearly all actives have a fitted effect of over 45% in size; also: potency is read from the fitted curve at half-maximal effect); conditions: NIH/3T3 Gli1-Luc reporter, Shh antagonist, luminescence 24 h; series mostly up to 92.4 µM
Outline: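 Conditioned medium drives Shh signalling in 3T3Gli1-Luc cells; compounds in DMSO co-applied, 24hr at 37 C, then luciferase luminescence.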

[8] = biological target: Estrogen receptor beta (Homo sapiens) (UniProt Q92731); assay: qHTS assay to identify small molecule agonists of the estrogen receptor beta (ER-beta) signaling pathway (AID 1259377; active = well fitted activation curve with a large enough effect in the signal ratio in the repeat runs, not every such curve was filed as active; the % refers to the signal ratio); conditions: ER-beta-UAS-bla HEK293T, beta-lactamase FRET ratio, 16 h; series mostly up to 92.4 µM
Estrogen receptor beta (Homo sapiens), sequence (Q92731 whole entry, looked up): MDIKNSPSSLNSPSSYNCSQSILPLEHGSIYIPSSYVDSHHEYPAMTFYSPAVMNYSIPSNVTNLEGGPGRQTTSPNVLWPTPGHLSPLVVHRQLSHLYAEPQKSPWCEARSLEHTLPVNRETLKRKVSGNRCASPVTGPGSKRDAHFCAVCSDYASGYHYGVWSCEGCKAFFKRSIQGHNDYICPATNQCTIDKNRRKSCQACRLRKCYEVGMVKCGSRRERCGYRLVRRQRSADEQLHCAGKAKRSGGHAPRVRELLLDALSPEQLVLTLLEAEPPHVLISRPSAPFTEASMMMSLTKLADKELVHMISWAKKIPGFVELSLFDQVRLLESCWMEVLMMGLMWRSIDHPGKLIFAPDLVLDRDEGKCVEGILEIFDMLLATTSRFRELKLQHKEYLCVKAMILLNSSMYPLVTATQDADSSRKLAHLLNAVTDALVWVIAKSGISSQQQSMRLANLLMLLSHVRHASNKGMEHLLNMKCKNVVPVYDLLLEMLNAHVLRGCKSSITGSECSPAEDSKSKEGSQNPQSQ
Outline: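 Measured by fluorescence intensity from a B/G FRET beta-lactamase substrate (2 h, room temperature) in ER-beta-UAS-bla HEK293T cells treated with DMSO-dissolved compounds for 16 hr at 37C and 5% CO2.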

[9] = biological target: Estrogen receptor beta (Homo sapiens) (UniProt Q92731); assay: qHTS assay to identify small molecule antagonists of the estrogen receptor beta (ER-beta) signaling pathway (AID 1259378; active = well fitted inhibition curve with a large enough effect in the signal ratio in the repeat runs, not every such curve was filed as active; the % refers to the signal ratio; also: potency is read from the fitted curve at half-maximal effect); conditions: ER-beta-UAS-bla HEK293T, beta-lactamase FRET ratio, 16 h; series mostly up to 92.4 µM
Outline: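 ER-beta-UAS-bla HEK293T cells in 2% charcoal-stripped FBS medium treated with compound plus 1nM final 17-beta-estradiol for 16 hr at 37C. Beta-lactamase reporter read by FRET substrate fluorescence after 2 hours at room temperature.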

[10] = qHTS assay to identify small molecule agonists of the androgen receptor (AR) signaling pathway in the presence of an antagonist - cell viability counter screen (AID 1259379); conditions: MDA-kb2 viability, CellTiter-Fluor, 16 h; series mostly up to 92.4 µM;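 also: MDA-kb2 human breast cancer cells carrying an MMTV luciferase reporter; nearly all actives have a fitted effect of over 25% in size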
Outline: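 A CellTiter-Fluor read-out measured viability of MDA-kb2 reporter cells (MMTV promoter with AR and GR response elements). Treatment: nilutamide 3.0uM final with compounds at 15 concentrations, 16 hr, 37C, 0% CO2.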

[11] = qHTS assay to identify small molecule antagonists of the estrogen receptor beta (ER-beta) signaling pathway - cell viability counter screen (AID 1259382); conditions: ER-beta-UAS-bla HEK293T viability, CellTiter-Glo luminescence, 16 h; series mostly up to 92.4 µM; also: nearly all actives have a fitted effect of over 55% in size
Outline: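 Agonist-stimulated (1nM E2) ER-beta-UAS-bla HEK293T cells are incubated with library compounds for 16 hr at 37C. Cell viability is then assessed in the reporter-assay wells by adding CellTiter-Glo and reading luminescence after 30 min.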

[12] = biological target: Estrogen receptor (Homo sapiens) (UniProt P03372); assay: qHTS assay to identify small molecule antagonists of the estrogen receptor alpha (ER-alpha) signaling pathway using the BG1 cell line in the presence of 0.1 nM 17-beta-estradiol (AID 1259244); conditions: VM7Luc4E2 (BG1) ERE-luciferase, antagonist mode, 0.1 nM E2, 22 h; series mostly up to 92.4 µM; also: nearly all actives have a fitted effect of over 50% in size
Estrogen receptor (Homo sapiens), sequence (P03372 whole entry, looked up): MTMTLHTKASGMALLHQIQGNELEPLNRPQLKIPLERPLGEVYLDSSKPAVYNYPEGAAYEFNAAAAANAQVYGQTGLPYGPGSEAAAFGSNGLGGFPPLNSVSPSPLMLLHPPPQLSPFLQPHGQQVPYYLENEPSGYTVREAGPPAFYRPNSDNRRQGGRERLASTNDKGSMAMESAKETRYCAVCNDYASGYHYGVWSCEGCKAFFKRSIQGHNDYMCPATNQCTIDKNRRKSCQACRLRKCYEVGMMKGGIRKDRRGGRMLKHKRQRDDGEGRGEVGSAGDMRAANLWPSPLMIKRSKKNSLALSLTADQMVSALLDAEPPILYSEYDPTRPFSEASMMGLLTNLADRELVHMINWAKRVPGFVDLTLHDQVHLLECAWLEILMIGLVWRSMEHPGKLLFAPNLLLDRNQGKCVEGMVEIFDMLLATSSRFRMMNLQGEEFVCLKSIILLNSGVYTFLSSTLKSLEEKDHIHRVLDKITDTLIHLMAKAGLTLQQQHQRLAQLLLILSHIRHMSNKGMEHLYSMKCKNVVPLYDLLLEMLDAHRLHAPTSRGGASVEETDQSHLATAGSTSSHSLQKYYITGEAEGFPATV
Outline: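 VM7Luc4E2; 4xERE-luciferase; 0.1 nM E2 final; 22 h co-incubation, 37C; ONE-Glo luminescence after 30 min at room temperature.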

[13] = qHTS assay to identify small molecule phospholipidosis (PLD) inducers (AID 1259344; active = well fitted curve in the direction sought with a large enough effect; an effect the other way counts as inactive or inconclusive); conditions: HepG2 phospholipidosis, LipidTOX Red imaging, 24 h; series mostly up to 38.3 µM
Outline: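 HepG2 cells, 900/well, treated with compound plus LipidTOX Red for 24 h at 37 C; amiodarone positive and DMSO negative controls. Fixed with paraformaldehyde/Hoechst, then high-content imaging scored LipidTOX pit count and integrated intensity per well and per cell.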

[14] = qHTS assay to identify small molecule agonists of the sonic hedgehog signaling (Shh) pathway - cell viability counter screen (AID 1259366); conditions: NIH/3T3 Gli1-Luc viability, CellTiter-Fluor, 24 h; series mostly up to 92.4 µM; also: nearly all actives have a fitted effect of over 50% in size
Outline: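 Stable Gli1-Luc NIH/3T3 clone, 2,000 cells/well. Compound exposure 24hr at 37C. Read-out: CellTiter-Fluor fluorescence.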

[15] = qHTS assay to identify small molecule agonists of the estrogen receptor beta (ER-beta) signaling pathway - cell viability counter screen (AID 1259380); conditions: ER-beta-bla HEK293T viability, CellTiter-Glo luminescence, 16 h; series mostly up to 92.4 µM; also: nearly all actives have a fitted effect of over 30% in size
Outline: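 Cells used were ER-beta-UAS-bla HEK293T in medium with 2% charcoal-stripped FBS. They were treated for 16 hr at 37C. Viability came from CellTiter-Glo luminescence.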

[16] = biological target: Estrogen receptor (Homo sapiens) (UniProt P03372); assay: qHTS assay to identify small molecule agonists of the estrogen receptor alpha (ER-alpha) signaling pathway in the presence of an antagonist (AID 1259383; calls by dose curve; also: top concentration of the series differs between compounds; nearly all actives have a fitted effect of over 15% in size); conditions: VM7Luc4E2 cells, ERE-luciferase, +ICI-182,780, 22 h; series mostly up to 92.4 µM
Outline: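 Using VM7Luc4E2 cells seeded 24hr before treatment, antagonist ICI-182,780 (10.0nM final) was added, followed by compounds at 15 concentrations. Plates incubated 22hr; ONE-Glo luminescence quantified reporter activity.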

[17] = qHTS assay to identify small molecule agonists or antagonists of the thyroid stimulating hormone receptor (TSHR) signaling pathway - wild type cell line counter screen (AID 1259384; calls by dose curve); conditions: HEK293 wild type, cAMP HTRF counter-screen, stronger effect = higher value; series mostly up to 92.4 µM
Outline: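 Wild-type Hek293 cells, 800/well, 18 h at 37C, then compound with Ro20-1724 for 30 min RT. cAMP by HTRF (cAMP-d2/anti-cAMP cryptate), 1 h RT, fluorescence read. 15 concentrations, triplicates.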

SMILES | Potency [1] | Potency [2] | Potency [3] | outcome [4] | Potency [5] | Potency [6] | Potency [7] | Potency [8] | Potency [9] | Potency [10] | Potency [11] | Potency [12] | outcome [13] | Potency [14] | Potency [15] | Potency [16] | outcome [17]
Nc1ccc(-c2ccc(N)c(N)c2)cc1N | inactive | inactive | 54.3 µM (active) | inactive | inactive | inactive | 13.6 µM (active) | inactive | 48.4 µM (active) | inactive | inactive | – | – | – | – | – | –
O=c1oc2ccccc2c(O)c1C(CC(O)c1ccc(-c2ccc(Br)cc2)cc1)c1ccccc1 (configuration not stated) | inactive | – | inactive | inactive | – | inactive | inactive | inactive | 23 µM (active) | inactive | inactive | inactive | inactive | inactive | inactive | inactive | –
O=[N+]([O-])c1cccc2ccccc12 | inactive | inactive | inactive | inactive | – | inactive | inactive | inactive | inactive | inactive | inactive | inactive | – | inactive | inactive | inactive | inactive
OCC(O)CO | inactive | – | inactive | inactive | – | inactive | inactive | inactive | inactive | inactive | inactive | inactive | – | inactive | inactive | inactive | inactive
c1ccc(P(c2ccccc2)c2ccccc2)cc1 | inactive | inactive | inactive | inactive | – | inactive | inactive and 17.2 µM (active) | inactive | inactive | inactive | inactive | inactive | – | inactive | inactive | inactive | inactive
c1ccc(-c2cccc(-c3ccccc3)c2)cc1 | inactive | inactive | inactive | inactive | inactive | inactive | inactive | – | – | inactive | inactive | inactive | – | inactive | – | inactive | inactive
